Reference: PubChem BioAssay AID588492 (Sanford-Burnham Center for Chemical Genomics, 2011)
In all, about 360,000 compounds went through this assay and about 2,300 (0.64%) were called active.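 Rule for the calls: active = compounds giving at least 50% protection of heart cells from peroxide-induced death in the single-dose screen, raw or plate-pattern-corrected value; inactive = the rest.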 Only a selection was taken, and actives are over-represented in it overall.

experiment: cardioprotection against H2O2-induced cell death, primary screen, uHTS, H9c2 cells, ATPLite luminescence (AID 588492); settings: H9c2 cardiomyocytes, H2O2 injury protection, 2 h, at 20 µM, hits give high values;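 note: 0% = DMSO wells with peroxide and 100% = DMSO wells without peroxide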

Compound | protection from H2O2 cell death
O=S(=O)(Nc1ccc2ccccc2c1)N1CCCCC1 | -4% (inactive)
CC(OC(=O)CNC(=O)c1cccc(F)c1)C(=O)NC1CCCCC1C (stereo not drawn) | 2% (inactive)
Cc1ccc(S(=O)(=O)NCCC(=O)NNC(=O)C2COc3ccccc3O2)cc1 (stereo not drawn) | -3.1% (inactive)
CCOc1cccc(-c2nn3c(-c4ccccn4)nnc3s2)c1 | 68% (active)
Cc1cccc(NC(=O)N2CCCCCC2)c1C | -0.5% (inactive)
O=C(Nc1ccc(C(=O)O)cc1)/C(=C/c1ccc([N+](=O)[O-])cc1)NC(=O)c1ccccc1 | 4.6% (inactive)
CO/N=C(/CS(=O)(=O)c1ccc(Br)cc1)c1ccc(OC)cc1 | -11.9% (inactive)
CCC(=O)Nc1ccccc1C(=O)N1CCN(Cc2ccccc2)CC1 | 5.1% (inactive)
O=C(CN1C(=O)NC2(CCCCCCC2)C1=O)NCc1ccc(F)cc1 | -8.5% (inactive)
Nc1scc(-c2ccncc2)c1Cl | -2.7% (inactive)
O=C(Cn1[nH]c(=O)c2ccccc2c1=O)Nc1cccc(-c2nnc3n2CCCCC3)c1 | 23.4% (inactive)
CC(=O)c1cccc(-c2cnc3c(NC=O)cc(-c4ccccc4Oc4ccccc4)cn23)c1 | -13.2% (inactive)
O=C(OCCOCn1cc(Br)c(=O)[nH]c1=O)c1ccccc1 | 7.1% (inactive)
CC(=O)Nc1cccc(-c2cc(NC(C)=O)c3ncc(-c4ccccc4)n3c2)c1 | 57.6% (active)
O=C1N[C@H](Cc2c[nH]c3ccccc23)COC(=O)[C@H](Cc2ccc(F)cc2)C/C=C\C[C@H]1CC(=O)N(CCO)Cc1ccccc1 | 51.5% (active)
Cc1ccc(Cl)cc1NC(=O)C1CCCN(c2cnccn2)C1 (stereo not drawn) | 1.6% (inactive)
O=C(NN=Cc1ccccc1O)C(=O)NN=Cc1ccccc1O | 53.6% (active)
COc1cccc(CNC(=O)C2CC(=O)N(C3CCCCCCC3)C2)c1 (stereo not drawn) | -0.1% (inactive)
CN=c1scc(-c2cc(OC)ccc2OC)n1/N=C/c1c(C)[nH]c2ccccc12 | 0.4% (inactive)
COc1ccc([C@H]2N[C@]3(CCCN(CC4CCCCC4)C3=O)[C@H]3C(=O)N(C)C(=O)[C@@H]23)cc1 | 5.5% (inactive)
COc1cc(NC(=O)COC(=O)c2ccc([N+](=O)[O-])s2)cc(OC)c1OC | 41.6% (inactive)
COc1cc(-c2nnc(NC(=O)CS(=O)(=O)c3ccc(Cl)cc3)o2)cc(OC)c1OC | 6.5% (inactive)
CCCCN(CCCC)CCC(O)c1cc2c(Cl)cc(Cl)cc2c2cc(C(F)(F)F)ccc12 (stereo not drawn) | -33.9% (inactive)
CC(C)(C)OC(=O)C[C@@H]1C/C=C\C[C@@H](CC(=O)N[C@H](CO)Cc2ccccc2)C(=O)NCCOC1=O | 12.4% (inactive)

Compound | protection from H2O2 cell death
Cc1cc(NC(=O)OC(C)C)ccc1-c1ccc(NC(=O)OC(C)C)cc1C | 0.3% (inactive)
CC(C)[C@@H]1COC(c2cccc(C3=N[C@H](C(C)C)CO3)c2)=N1 | -14.6% (inactive)
N#Cc1ccccc1NC(=O)c1cccc(COc2ccc(Cl)cc2Cl)c1 | -3.6% (inactive)
N=c1ccn(CC(=O)NC(N)=O)c2ccccc12 | 4.5% (inactive)
O=C(c1ccc(N2CCOCC2)c([N+](=O)[O-])c1)N1CCN(S(=O)(=O)c2cccs2)CC1 | -4.8% (inactive)
Cc1ccc(S(=O)(=O)/N=C2\C=C(NS(=O)(=O)c3ccc(C)cc3)C(=O)c3ccccc32)cc1 | -17.9% (inactive)
CCNC(=O)c1sccc1-n1cccc1 | 5% (inactive)
COc1ccccc1NS(=O)(=O)c1ccc(C)c(C(=O)NNC(=O)c2csc(N3CCOCC3)n2)c1 | 8.3% (inactive)
COc1ccc(CC(N)c2csc(NC(=O)Cc3ccccc3)n2)cc1 (stereo not drawn) | 10.4% (inactive)
O=c1cc(CN2CCN(S(=O)(=O)/C=C/c3ccccc3)CC2)c2ccc(O)cc2o1 | 24.9% (inactive)
COc1ccccc1C(=O)C(O)c1ccccc1OC (stereo not drawn) | 1.8% (inactive)
O=C(COc1ccccc1F)Nc1nc(-c2ccccn2)cs1 | 60% (active)
O=C(Cc1ccccc1)N/N=C/c1ccc(Cl)cc1Cl | -15.4% (inactive)
Cc1cc(=O)oc2c(C)c(OCC(=O)NCCc3ccc(S(N)(=O)=O)cc3)ccc12 | -0.5% (inactive)
Cc1ccc(NC(=O)c2sc3nc(N)c(C#N)cc3c2N)cc1 | -0.8% (inactive)
Cc1cccnc1C(NC(=O)C1CCN(Cc2ccc(Cl)c(Cl)c2)CC1)c1ccc(Cl)cc1 (stereo not drawn) | 4.5% (inactive)
CCc1nc(Nc2ccc3nccnc3c2)c2oc3ccccc3c2n1 | 53.3% (active)
Cc1ccc2nc3c(cc(C(=O)NCCc4ccccc4)c(=N)n3CC3CCCO3)c(=O)n2c1 (stereo not drawn) | 5.6% (inactive)
CC(=O)c1cccc(-c2cnc3c(NC=O)cc(-c4cccc(C(=O)N(C)C)c4)cn23)c1 | 73.1% (active)
O=c1[nH]nc(Cc2ccccn2)c2ccccc12 | 84.4% (active)
O=C1N[C@@H](c2ccccc2)COC(=O)[C@H](Cc2ccc(F)cc2)C/C=C\C[C@@H]1CC(=O)N(CCO)Cc1ccccc1 | 8.2% (inactive)
Cc1ccc(/C=N/NC(=O)CSc2nc3ccccc3o2)cc1 | -4.4% (inactive)
c1ccc(C(=NNc2nc3ccccc3s2)c2ccccn2)cc1 | 51.5% (active)
O=C(CCCCO)c1ccc(O)c(Cl)c1 | 15.5% (inactive)

Compound | protection from H2O2 cell death
Cc1c(Cl)c([N+](=O)[O-])nn1CCCC(=O)NC(C)c1ccccc1 (stereo not drawn) | 5.3% (inactive)
O=S(=O)(Nc1ccccn1)c1cccc(S(=O)(=O)c2ccc(Cl)cc2)c1 | -4.1% (inactive)
CCOC(=O)N1CCN(Cc2oc(CO)cc(=O)c2O)CC1 | 13% (inactive)
O=C(COc1cccc2c1CCNC2=O)NC1CCCCC1 | 56.1% (active)
Cc1onc(-c2ccccc2Cl)c1C(=O)OCc1nnc(-c2ccccc2)o1 | -13.6% (inactive)
CCn1c(/C=N/NC(=O)c2ccc(OC)cc2)nc2ccccc21 | 50.7% (active)
O=Cc1c(N2CCN(c3cccc(Cl)c3)CC2)nc2ccccn2c1=O | 42.7% (inactive)
CCc1nc2ccc(C(=O)N(C)Cc3ccco3)cn2c1N(C)C(=O)Cc1ccccc1 | -2.1% (inactive)
O=C(NCc1ccco1)c1cc(-c2cccnc2)nc2ccc(Cl)cc12 | 74% (active)
NC(=O)c1ccccc1N=Cc1ccc2ccccc2c1 | 0.6% (inactive)
CCC1(CC)NC(=O)N(CC(=O)OCC(=O)Nc2ccc(C(F)(F)F)cc2)C1=O | 4.8% (inactive)
CC1CCN(C(=O)CN(c2ccc(Oc3ccccc3)cc2)S(C)(=O)=O)CC1 | -13.4% (inactive)
Cc1nc(N2CCN(c3ccccn3)CC2)c2c(C)c(C(=O)Nc3ccc(F)c(Cl)c3)sc2n1 | 31.9% (inactive)
COc1cc(OC)c(C(=O)OC(C)C(=O)Nc2cc(C(F)(F)F)ccc2Cl)cc1OC (stereo not drawn) | -5% (inactive)
COc1ccc(OC)c(C(O)c2ncc(-c3cccc(C(F)(F)F)c3)[nH]2)c1 (stereo not drawn) | -12.4% (inactive)
CC(C)(C)OC(=O)N1CCN(C(=O)c2[nH]c(C(F)(F)F)nc2-c2ccccc2)CC1 | -1.1% (inactive)
NC(=NC(=O)c1ccccc1)C1=C(O)CCC1=O | -0.2% (inactive)
CCOC(=O)N1CCN(C(=O)CN(C2CCCCC2)S(C)(=O)=O)CC1 | -2.2% (inactive)
COCCNc1ccc(-c2n[nH]c(=O)c3ccccc23)cc1[N+](=O)[O-] | 40.1% (inactive)
CC(C)(C)OC(=O)C[C@@H]1C/C=C\C[C@@H](CC(=O)N(CCO)Cc2ccccc2)C(=O)N[C@H](Cc2ccccc2)COC1=O | 14.2% (inactive)
c1ccc(CCc2ccccn2)cc1 | -1.9% (inactive)
Cc1ccc(C(=O)N(CC(=O)NC2CCCC2)c2ccc(F)cc2)s1 | -2.3% (inactive)
CCc1ccc2c(c1)cc(CN(C(=S)Nc1ccccc1Cl)C1CC1)c1nnnn12 | -3.2% (inactive)
COc1ccc(CSc2nnnn2-c2ccc(O)cc2)cc1F | -8.7% (inactive)

Compound | protection from H2O2 cell death
C[C@H]1Cn2cnc(C(=O)N[C@@H](Cc3c[nH]c4ccccc34)C(=O)OC(C)(C)C)c2C(=O)N1 | 99.5% (active)
O=C(Nc1ccc(Cl)cc1)c1csc([C@H]2C[C@H](O)[C@@H](CO)O2)n1 | -8.3% (inactive)
O=C(COC(=O)c1ccc(S(=O)(=O)N2CCCCCC2)cc1)Nc1ccccc1C(F)(F)F | 2.5% (inactive)
Cc1cccc(NC(=S)NCCc2ccc(Cl)cc2)c1C | -6.5% (inactive)
CCOC(=O)Nc1ccc(S(=O)(=O)N(C)C(C)C)cc1 | 3.1% (inactive)
O=C1CCN(Cc2ccc([N+](=O)[O-])cc2)CCN1[C@H](CO)Cc1ccccc1 | 0.1% (inactive)
c1ccc(-c2cc(-c3nnc4sc(-c5ccccn5)nn34)[nH]n2)cc1 | 63.3% (active)
CCOC(=O)c1cnc2nc(SCc3ccccc3Cl)[nH]n2c1=O | -2.4% (inactive)
CC(C)C1CCN(C(=O)C2CCC(=O)N(C3CCCCCC3)C2)CC1 (stereo not drawn) | -2.1% (inactive)
CCNC(=O)C1(C)CCCN(Cc2noc(-c3ccccc3OC)n2)C1 (stereo not drawn) | -1.9% (inactive)
Cc1nn(Cc2ccccc2Cl)c(C)c1NC(=O)Cn1nc([N+](=O)[O-])c(Cl)c1C | 15.4% (inactive)
Cc1cccn2c(=O)nc(SCC(=O)NCc3ccccc3Cl)nc12 | -5.6% (inactive)
O=C(COC(=O)Cn1[nH]c(=O)c2ccccc2c1=O)Nc1ncc(Cl)cc1Cl | 79.9% (active)
Nc1c(N(CCO)C(=O)C2CCCCC2)c(=O)[nH]c(=O)n1Cc1ccccc1 | -1.8% (inactive)
COc1ccc(-c2cc(NC=O)c3ncc(-c4ccccc4)n3c2)cc1OC | 74.5% (active)
CN(C)S(=O)(=O)c1ccc(NC(=O)COC(=O)Cn2[nH]c(=O)c3ccccc3c2=O)cc1 | 72.5% (active)
COc1ccc(OC)c(CN2C(=O)CCC2(C)C(=O)NC2CCCCCC2)c1 (stereo not drawn) | 1.4% (inactive)
C[C@@H]1Cn2cnc(C(=O)Nc3ccc(CNC(=O)OC(C)(C)C)cc3)c2C(=O)N1 | -12.9% (inactive)
Cc1oc(C(N)=O)cc1COc1ccc(C(N)=O)cc1 | -0.9% (inactive)
O=C(NCC(O)c1nc2ccccc2[nH]1)c1ccc(Br)cc1 (stereo not drawn) | -3.3% (inactive)
CCCCC(=O)Nc1cc(C)c2c(=O)oc3ccccc3c2n1 | 77.7% (active)
